According to article PMC4336329 (PLoS ONE, 2015):
Among all 310,000 compounds or so, about 14,000 (4.5%) showed an effect of 50% or more. The effect is printed as a negative number. The sample holds strong results, similar compounds and a random draw of the others, so the mix is not that of the screen.

Molecular target: human ether-à-go-go-related gene (hERG) potassium channel (human, UniProt Q12809)
Experiment: primary screen, population patch clamp on CHO cells stably expressing hERG; higher = less effect of the substance
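Also: peak tail current of the secondary pulse compared with the same well before compound.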

Sequence of human ether-à-go-go-related gene (hERG) potassium channel (Q12809 whole entry, looked up): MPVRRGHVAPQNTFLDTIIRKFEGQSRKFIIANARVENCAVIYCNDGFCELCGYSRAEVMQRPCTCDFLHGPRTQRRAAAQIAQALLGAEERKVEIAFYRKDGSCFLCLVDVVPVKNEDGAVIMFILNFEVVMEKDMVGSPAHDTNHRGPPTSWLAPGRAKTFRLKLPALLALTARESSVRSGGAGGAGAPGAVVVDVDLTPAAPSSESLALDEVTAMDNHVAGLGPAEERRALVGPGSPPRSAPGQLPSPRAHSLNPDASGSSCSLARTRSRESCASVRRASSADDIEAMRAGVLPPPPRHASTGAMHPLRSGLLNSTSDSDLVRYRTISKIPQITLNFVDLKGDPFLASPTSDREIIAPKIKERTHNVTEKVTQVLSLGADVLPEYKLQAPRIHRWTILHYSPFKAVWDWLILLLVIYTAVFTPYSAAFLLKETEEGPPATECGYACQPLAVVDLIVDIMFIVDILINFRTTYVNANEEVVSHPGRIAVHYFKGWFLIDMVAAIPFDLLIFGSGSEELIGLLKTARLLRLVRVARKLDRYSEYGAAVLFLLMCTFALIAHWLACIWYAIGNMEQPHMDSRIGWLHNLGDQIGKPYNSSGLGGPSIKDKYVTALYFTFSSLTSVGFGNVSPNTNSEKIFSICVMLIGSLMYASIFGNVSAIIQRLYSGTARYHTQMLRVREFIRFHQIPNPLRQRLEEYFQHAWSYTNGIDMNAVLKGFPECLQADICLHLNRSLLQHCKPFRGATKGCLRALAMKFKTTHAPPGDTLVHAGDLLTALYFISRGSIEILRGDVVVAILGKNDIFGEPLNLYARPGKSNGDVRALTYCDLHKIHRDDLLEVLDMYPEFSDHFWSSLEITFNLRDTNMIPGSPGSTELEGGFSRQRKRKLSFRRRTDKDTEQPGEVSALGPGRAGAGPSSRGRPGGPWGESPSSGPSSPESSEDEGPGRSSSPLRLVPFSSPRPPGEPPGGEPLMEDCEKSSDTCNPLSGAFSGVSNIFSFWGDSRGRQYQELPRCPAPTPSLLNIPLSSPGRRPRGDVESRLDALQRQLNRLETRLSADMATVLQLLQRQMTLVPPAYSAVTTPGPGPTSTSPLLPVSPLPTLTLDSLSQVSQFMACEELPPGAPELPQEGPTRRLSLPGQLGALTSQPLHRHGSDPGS

Compound | hERG current change (%, negative = inhibition) at 10uM
CN(CC(=O)Nc1ccc(F)c(F)c1F)C(=O)c1ccc(=O)[nH]c1 | 0.382%
CC(=O)N1CCN=C1SCc1cccc(Cl)c1 | -3.91%
N/C(Cc1ccc([N+](=O)[O-])cc1)=N\OC(=O)c1ccc2ccccc2c1 | 2.02%
COc1ccc(C2CC(c3ccccc3)Nc3nc(NS(C)(=O)=O)nn32)cc1 (stereo not shown) | 7.1%
Cc1nc2ncnn2c(N2CCC(C(=O)NC3CCCC3)CC2)c1Cc1ccccc1 | -57.4%
Cc1ccc(N(C(=O)c2ccc(S(=O)(=O)N3CCCC3)cc2)C2C=CS(=O)(=O)C2)cc1 (stereo not shown) | -32.9%
Cc1ccc(NC(=S)N2CCN(S(=O)(=O)c3ccccc3)CC2)cc1C | 11.6%
CCc1ccccc1NC(=O)CSc1nc2ccccc2nc1N1CCOCC1 | -15.1%
CCCn1c(CN2CCN(C)CC2)nc2ccccc21 | -9.68%
CC(C)(C)CN1CCNC(=O)C1CC(=O)NCCN1CCCc2ccccc21 (stereo not shown) | 0.68%
O=C(COC(=O)c1ccc(S(=O)(=O)NCc2ccco2)cc1)NC1CCCCC1 | -1.72%
Cc1cc(=O)oc2ccc(OC(=O)c3cccc(S(=O)(=O)N4CCOCC4)c3)cc12 | -70.5%
O=C1N(C2CCCC2)C[C@@H]2C[C@@H](c3cn[nH]c3-c3ccc(Cl)cc3)N3CCC[C@@]123 | -37.8%
C=CCNC(=S)Nc1ccc(OC)c(S(=O)(=O)N2CCOCC2)c1 | -10.3%
Cc1ccc(N(CC2CO2)S(=O)(=O)c2ccc([N+](=O)[O-])cc2)cc1 (stereo not shown) | -69.3%
COc1ccc(OCC(=O)N2CC3(C)CC2CC(C)(C)C3)cc1 (stereo not shown) | -21.2%
COc1ccc(S(=O)(=O)N2CCCCC2)cc1NC(=O)CCCOc1ccccc1 | -9.13%
Cc1nc2ncccn2c1-c1csc(Nc2ccccc2)n1 | -54.7%
CCCc1ccc(OCCNC(=O)CC)cc1 | -10.9%
Cc1occc1C(=O)N1CCN(c2ccc(Cl)cc2)CC1 | -4.41%
Cc1ccc(/C=C2\Oc3c(ccc(O)c3CN3CCN(C)CC3)C2=O)cc1 | -15%
Oc1ccccc1C1=Nc2ncnn2C(c2ccc(F)cc2)C1 (stereo not shown) | -80.8%

Compound | hERG current change (%, negative = inhibition) at 10uM
CC(=O)Nc1cccc(NC(=O)c2cccc(OCc3ccccc3)c2)c1 | 10.6%
CN1CCCN(C(=O)COc2cccc(C(F)(F)F)c2)CC1 | -0.603%
COc1ccc(/C=N/NC(=O)CN2CCN(Cc3ccccc3)CC2)cc1Br | -68%
Cc1ccc(-n2nc3c(=O)n(C(C)C(=O)NCc4ccc5c(c4)OCO5)nc(C)c3c2C)cc1 (stereo not shown) | 1.78%
CCOC(=O)c1sc(Nc2ccc(Br)cc2)nc1C | 13.7%
NC(=O)c1ccc(NCC2CCCO2)c([N+](=O)[O-])c1 (stereo not shown) | 12.7%
CN(C)c1cc[n+](CC(=O)Nc2ccc(Cl)cc2)cc1.[Cl-] | 7.28%
COCCNC(=O)c1cccc(OC2CCN(Cc3ccc(Cl)c(F)c3)CC2)c1 | -37.5%
CC1CCN(CCC(=O)N/N=C/c2ccc([N+](=O)[O-])cc2)CC1 | -70%
CNCC[C@H](Oc1cccc2ccccc12)c1cccs1 | -37.8%
COc1ccccc1N1CCN(Cc2cccc(Br)c2)CC1.O=C(O)C(=O)O | -5.27%
O=C(Nc1ccc2oc(=O)ccc2c1)c1cc([N+](=O)[O-])ccc1N1CCOCC1 | -41.8%
Cc1cc(NC(=O)c2ccccc2)n(-c2ccccc2)n1 | 30.8%
C=CCNC(=O)CN(Cc1ccccc1)S(=O)(=O)c1ccccc1 | -4.02%
Cc1c(C(=O)Nc2ccc(S(=O)(=O)Nc3ncccn3)cc2)oc2ccc(Cl)cc12 | -17.4%
CCOC(=O)CNc1ncnc2nc[nH]c12 | 9.53%
COc1ccc(S(=O)(=O)NCc2ccccn2)cc1NC(=O)c1ccc(Cl)cc1 | -68.8%
Cc1ccc2c(c1)C(c1ccccc1)N(C(=O)c1ccc(F)cc1)CC(=O)N2 (stereo not shown) | -6.99%
COc1ccc(OC)c(S(=O)(=O)N2CCC(C(=O)N3CCCCCC3)CC2)c1 | 5.45%
COc1ccc(OC)c(N2CC(O)(c3cccs3)[N+]3=C2SCCC3)c1.[Br-] (stereo not shown) | -50.5%
CC(c1nc2ccccc2n1Cc1ccccc1)N1CCCCC1 (stereo not shown) | -65%
CC(C)NCCCCOc1cccc(Br)c1.O=C(O)C(=O)O | -25.8%

Compound | hERG current change (%, negative = inhibition) at 10uM
Cc1cccc(N2CCN(C(=O)CCn3c(=O)[nH]c4ccsc4c3=O)CC2C)c1 (stereo not shown) | 21.5%
O=C(NCCNc1ccc([N+](=O)[O-])cc1)c1ccccc1Br | -43.3%
COc1cccc(OC)c1NC(=O)CN1CCC(NC(=O)c2cccc(F)c2)CC1 | 1.5%
OCCC1CN(Cc2cccc(-n3cccn3)c2)CCN1Cc1ccccc1 (stereo not shown) | -44.8%
CCC(C)c1ccc(S(=O)(=O)N2CCN(c3ccccn3)CC2)cc1 (stereo not shown) | 24.6%
CN(Cc1cccc2cnccc12)C(=O)CCc1nnc(CCc2ccccc2)o1 | -44.7%
O=C(NC1CCN(Cc2ccccc2)CC1)C1COc2ccccc2O1 (stereo not shown) | -57.5%
O=c1oc2ccccc2c(N2CCCCC2)c1CN1CCCCC1 | -18.4%
Cc1ccccc1NC(=O)C1CCN(c2cnccn2)CC1 | -14.7%
CCOC(=O)c1c(C)n(C)c2ccc(OCC(O)CNC(CC)CO)cc12 (stereo not shown) | -7.11%
CC(C)[C@H](NC(=O)c1cc2cc(Cl)ccc2n1C)C(=O)N[C@@H](C(=O)O)c1ccccc1 | 15.9%
CC(C)c1ccccc1OCCCCCN1CCOCC1 | -13.5%
O=C(NC1CCCCC1)C1COc2ccccc2O1 (stereo not shown) | -7.19%
Nc1cc(N)cc(C(=O)Nc2ccc3c(c2)C(=O)NC3=O)c1 | 12.1%
O=C(c1ccccc1)N1CC(COc2ccccc2)OC(c2cccnc2)O1 (stereo not shown) | -5.14%
O=C(CCC(=O)N1CCN(C(=O)c2ccco2)CC1)c1ccc(F)cc1 | -66.7%
COc1ccc(C(=O)NCCSCc2ccccc2)cc1OC | -5.31%
COc1ccc(-c2nn(-c3ccccc3)cc2CNCc2cccnc2)c(F)c1 | -28.1%
COc1ccccc1NC(=O)c1ccc(Br)c(S(=O)(=O)N2CCCC2)c1 | -2.36%
COc1ccc2c(c1)c(=O)cc(-c1ccccc1)n2C | 0.0751%
CCCCc1cc(=O)oc2c(C)c(OCC(=O)N3CCC(C(=O)O)(c4ccccc4)CC3)ccc12 | 6.82%
CN1C[C@H](CNC(=O)OCc2ccccc2)C[C@@H]2c3cccc4c3c(cn4C)C[C@H]21 | -61.9%

Compound | hERG current change (%, negative = inhibition) at 10uM
CCOC(=O)N1CCN(C(=O)c2ccc3c(c2)NC(=O)C(N2CCOCC2)S3)CC1 (stereo not shown) | -4.6%
COc1cccc(NC(=O)c2ccccc2N2C(=O)C3C4C=CC(C4)C3C2=O)c1 (stereo not shown) | -1.23%
CC(C)n1c2ccccc2c2cc([N+](=O)[O-])ccc21 | 16.1%
COc1cccc(CN2CCN(C(=O)c3cc(-c4ccncc4)nc4ccc(C)cc34)CC2)c1 | -71%
Cc1cc(N2CCC(C(=O)N3CCN(c4cccc(C)c4C)CC3)CC2)n2ncnc2n1 | -68.7%
Cc1ccc(C)c(OCCCCN2CCCCC2)c1.O=C(O)C(=O)O | -42.1%
N#Cc1nc(-c2cccs2)oc1NCC1CCCO1 (stereo not shown) | -10%
Cc1ccccc1CNC(=O)CN(c1cccc([N+](=O)[O-])c1)S(C)(=O)=O | 6.08%
O=C(Nc1ccc(Cl)cc1Cl)c1csc(-c2cccnc2)n1 | -1.42%
CN(C)CCCN(C(=O)c1ccc(S(=O)(=O)N2CCc3ccccc3C2)cc1)c1nc2ccc(F)cc2s1.Cl | 1.76%
OCC1CCCN(c2nc(CN3CCCCC3)nc3scc(-c4ccccc4)c23)C1 (stereo not shown) | -63.7%
CCn1cc(C(=O)NCC(OC)OC)c(=O)c2cc(S(=O)(=O)N3CCC(C)CC3)ccc21 | -28.8%
O=C(CSc1ccc2nnc(-c3cccnc3)n2n1)NCc1ccco1 | -44.3%
O=C(CCn1c(=O)c2ccccc2n(Cc2ccccc2)c1=O)NC1CCN(Cc2ccccc2)CC1 | -42.5%
CCN(CC)CCCn1c(=S)[nH]c2cc(Cl)ccc2c1=O | -68.7%
CCS(=O)(=O)Nc1ccc(-c2cc(-c3ccccc3)c3cc(C)ccc3n2)cc1 | 0.812%
O=C(Nc1ccc(F)cc1)C(c1ccccc1)N1CCN(S(=O)(=O)c2ccccc2)CC1 (stereo not shown) | -5.63%
COc1ccc(NC(=O)CSc2c3c(nc4ccccc24)CCCC3)c(OC)c1 | -47.5%
CN(C)S(=O)(=O)c1cccc(NC(=O)CSc2nc3ccccc3[nH]2)c1 | -22.2%
Nc1nc(CN2CCN(c3ccccc3F)CC2)nc(Nc2ccccc2)n1 | -57.1%
CC(C)OCCCNC(=O)c1cc(-c2cccs2)nc2ccccc12 | 0.89%
N#Cc1ccc(S(=O)(=O)N2CCC(N3CCCCC3)CC2)cc1 | -58.3%
